The supplement of paper PMC7156485

Assays:
Conditions in all cases: concentration: 10 µM; 24 h
HCC1569 [1] = experiment: cell number relative to DMSO (% of DMSO); higher = more cells (less growth inhibition / toxicity)
Procedure, shortened: (§1)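 In 384-well plates holding 800 HCC1569 or TDF cells per well in RPMI with 10% FBS, compounds were tested at 10 µM for 24 h at 37 °C in triplicate. Fixation used 3.7% formaldehyde. Staining used a rabbit anti-H1.0 antibody with an AlexaFluor 647 secondary, plus DAPI. Each value, H1.0 nuclear intensity or cell number, is a median of replicates shown as percent of the plate control, and HCC1569 values were smoothed for positional effects.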

TDF [2] = experiment: as above
Procedure, shortened: as §1

TDF [3] = experiment: H1.0 immunofluorescence intensity relative to DMSO (% of DMSO); higher = stronger H1.0 induction, active = 120 or more
Procedure, shortened: as §1

HCC1569 [4] = experiment: H1.0 immunofluorescence intensity relative to DMSO (% of DMSO); higher = stronger H1.0 induction, active = 140 or more
Procedure, shortened: as §1
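Throughout, for H1.0 immunofluorescence intensity relative to DMSO: TDF is a line of transformed human dermal fibroblasts of mesenchymal origin.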
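Throughout, for cell number relative to DMSO: TDF denotes transformed human dermal fibroblasts of mesenchymal origin.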

For `CCCCCCCCC=CCCCCCCCCOCC(COP(=O)([O-])OCC[N+](C)(C)C)OC(C)=O` (stereo unspecified), the cell number (HCC1569 [1]) was 101, the cell number (TDF [2]) was 114 and the H1.0 immunofluorescence intensity (TDF [3]) was 94 (inactive). The H1.0 immunofluorescence intensity (HCC1569 [4]) was 98.3 (inactive).
In the case of `COC1=C2CC(C)=c3c(C(C)=O)c(OC)c(O)c4c3c2c2c(cc(OC)c3c(OC)cc(O)c4c32)C(=O)C1=O` [Hypocrellin B], the cell number (HCC1569 [1]) is reported as 101, the cell number (TDF [2]) is reported as 95 and the H1.0 immunofluorescence intensity (TDF [3]) is reported as 97.1 (inactive). For the same compound, the H1.0 immunofluorescence intensity (HCC1569 [4]) was 93.7 (inactive).
With `Cl.Nc1cc(Nc2ccc(S(N)(=O)=O)cc2)ncn1` the cell number (HCC1569 [1]) was 100, the cell number (TDF [2]) was 93.3 and the H1.0 immunofluorescence intensity (TDF [3]) was 98.4 (inactive). For the same compound, the H1.0 immunofluorescence intensity (HCC1569 [4]) was 102 (inactive).
For `CN(C)CCCn1cc(C2=C(c3c[nH]c4ccccc34)C(=O)NC2=O)c2ccccc21` [Bisindolylmaleimide I], the cell number (HCC1569 [1]) was 85.8, the cell number (TDF [2]) was 80.3 and the H1.0 immunofluorescence intensity (TDF [3]) was 111 (inactive). For the same compound, the H1.0 immunofluorescence intensity (HCC1569 [4]) was 131 (inactive).
`CC1CCC2(OC1)OC1CC3C4CCC5CC(O)CCC5(C)C4CCC3(C)C1C2C` (stereo unspecified) [Sarsasapogenin] was tested, and the cell number (HCC1569 [1]) was 100, the cell number (TDF [2]) was 105 and the H1.0 immunofluorescence intensity (TDF [3]) was 106 (inactive). For the same compound, the H1.0 immunofluorescence intensity (HCC1569 [4]) was 107 (inactive).
In the case of `COc1cc2nc(N3CCN(C(=O)C4COc5ccccc5O4)CC3)nc(N)c2cc1OC` (stereo unspecified) [Doxazosin], the cell number (HCC1569 [1]) is reported as 96.5, the cell number (TDF [2]) is reported as 107 and the H1.0 immunofluorescence intensity (TDF [3]) is reported as 100 (inactive). The H1.0 immunofluorescence intensity (HCC1569 [4]) was 113 (inactive).
For `CC(C)c1ccc2oc3nc(N)c(C(=O)O)cc3c(=O)c2c1`, the cell number (HCC1569 [1]) was 104, the cell number (TDF [2]) was 109 and the H1.0 immunofluorescence intensity (TDF [3]) was 97.3 (inactive). The H1.0 immunofluorescence intensity (HCC1569 [4]) was 92.5 (inactive).
With `C=C1CC23CC1(O)CCC2C12C=CC(O)C(C)(C(=O)O1)C2C3C(=O)O` (single isomer, unassigned; (+)) [(+)-Gibberellic acid] the cell number (HCC1569 [1]) was 108, the cell number (TDF [2]) was 112 and the H1.0 immunofluorescence intensity (TDF [3]) was 98.6 (inactive). For the same compound, the H1.0 immunofluorescence intensity (HCC1569 [4]) was 89.5 (inactive).
`CC(C)c1cc(/C=C(\C#N)C(=O)NCCCc2ccccc2)cc(C(C)C)c1O` was tested, and the cell number (HCC1569 [1]) was 89.5, the cell number (TDF [2]) was 81.8 and the H1.0 immunofluorescence intensity (TDF [3]) was 97.9 (inactive). For the same compound, the H1.0 immunofluorescence intensity (HCC1569 [4]) was 141 (active).
With `O=C1NC(=O)c2cc(Nc3ccc(F)cc3)c(Nc3ccc(F)cc3)cc21` [PKCbII/EGFR Inhibitor] the cell number (HCC1569 [1]) was 95.1, the cell number (TDF [2]) was 111 and the H1.0 immunofluorescence intensity (TDF [3]) was 89.7 (inactive). The H1.0 immunofluorescence intensity (HCC1569 [4]) was 121 (inactive).
`CCCc1nn(C)c2c(=O)nc(-c3cc(S(=O)(=O)N4CCN(C)CC4)ccc3OCC)[nH]c12` [Sildenafil] was tested, and the cell number (HCC1569 [1]) was 101, the cell number (TDF [2]) was 94 and the H1.0 immunofluorescence intensity (TDF [3]) was 95.1 (inactive). For the same compound, the H1.0 immunofluorescence intensity (HCC1569 [4]) was 103 (inactive).
For `N[C@@H](COP(=O)(O)O)C(=O)O` [O-Phospho-L-serine], the cell number (HCC1569 [1]) was 99.1, the cell number (TDF [2]) was 101 and the H1.0 immunofluorescence intensity (TDF [3]) was 94.9 (inactive). For the same compound, the H1.0 immunofluorescence intensity (HCC1569 [4]) was 96.7 (inactive).
`O.O.O=c1c(O)c(-c2ccc(O)c(O)c2)oc2cc(O)cc(O)c12` was tested, and the cell number (HCC1569 [1]) was 90.7, the cell number (TDF [2]) was 89.7 and the H1.0 immunofluorescence intensity (TDF [3]) was 101 (inactive). The H1.0 immunofluorescence intensity (HCC1569 [4]) was 116 (inactive).
`O=C(NCCNCC(O)COc1ccc(O)cc1)N1CCOCC1.O=C(O)C=CC(=O)O` (stereo unspecified) [Xamoterol hemifumarate] was tested, and the cell number (HCC1569 [1]) was 104, the cell number (TDF [2]) was 98.5 and the H1.0 immunofluorescence intensity (TDF [3]) was 88.7 (inactive). For the same compound, the H1.0 immunofluorescence intensity (HCC1569 [4]) was 109 (inactive).
For `Cc1ccc(=O)n(-c2ccccc2)c1` [Pirfenidone], the cell number (HCC1569 [1]) was 102, the cell number (TDF [2]) was 103 and the H1.0 immunofluorescence intensity (TDF [3]) was 90.3 (inactive). The H1.0 immunofluorescence intensity (HCC1569 [4]) was 92.5 (inactive).
With `Nc1ccc2ncnc(NCCc3ccc(Oc4ccccc4)cc3)c2c1` [NF-kB Activation Inhibitor] the cell number (HCC1569 [1]) was 66.3, the cell number (TDF [2]) was 70.7 and the H1.0 immunofluorescence intensity (TDF [3]) was 106 (inactive). For the same compound, the H1.0 immunofluorescence intensity (HCC1569 [4]) was 164 (active).
For `Nc1nc2ccc(OC(F)(F)F)cc2s1` [Riluzole], the cell number (HCC1569 [1]) was 98.4, the cell number (TDF [2]) was 98.6 and the H1.0 immunofluorescence intensity (TDF [3]) was 94.6 (inactive). For the same compound, the H1.0 immunofluorescence intensity (HCC1569 [4]) was 94.6 (inactive).
In the case of `Nc1ncnc2n[nH]c(Nc3ccc(F)cc3)c12` [MNK1 Inhibitor], the cell number (HCC1569 [1]) is reported as 91.2, the cell number (TDF [2]) is reported as 110 and the H1.0 immunofluorescence intensity (TDF [3]) is reported as 88.8 (inactive). For the same compound, the H1.0 immunofluorescence intensity (HCC1569 [4]) was 140 (inactive).
In the case of `CN(CCOc1ccc(NS(C)(=O)=O)cc1)CCc1ccc(NS(C)(=O)=O)cc1` [Dofetilide], the cell number (HCC1569 [1]) is reported as 98, the cell number (TDF [2]) is reported as 121 and the H1.0 immunofluorescence intensity (TDF [3]) is reported as 103 (inactive). The H1.0 immunofluorescence intensity (HCC1569 [4]) was 99.5 (inactive).
For `Nc1nc2ccc(Cl)cc2c2nc(-c3ccco3)nn12`, the cell number (HCC1569 [1]) was 99.2, the cell number (TDF [2]) was 102 and the H1.0 immunofluorescence intensity (TDF [3]) was 96 (inactive). The H1.0 immunofluorescence intensity (HCC1569 [4]) was 118 (inactive).
`O=C(O)C=Cc1c[nH]c2ccccc12` [3-Beta-Indoleacrylic acid] was tested, and the cell number (HCC1569 [1]) was 97.9, the cell number (TDF [2]) was 101 and the H1.0 immunofluorescence intensity (TDF [3]) was 94.8 (inactive). For the same compound, the H1.0 immunofluorescence intensity (HCC1569 [4]) was 95.1 (inactive).
In the case of `Nc1ncn(C2OC(CO)C(O)C2O)c(=O)n1` (stereo unspecified) [5-azacytidine], the cell number (HCC1569 [1]) is reported as 65.7, the cell number (TDF [2]) is reported as 78 and the H1.0 immunofluorescence intensity (TDF [3]) is reported as 101 (inactive). For the same compound, the H1.0 immunofluorescence intensity (HCC1569 [4]) was 150 (active).
In the case of `Cl.Fc1ccc(C(OCCCc2cnc[nH]2)c2ccc(F)cc2)cc1`, the cell number (HCC1569 [1]) is reported as 99.8, the cell number (TDF [2]) is reported as 108 and the H1.0 immunofluorescence intensity (TDF [3]) is reported as 88.3 (inactive). The H1.0 immunofluorescence intensity (HCC1569 [4]) was 99.8 (inactive).
For `CC(=O)Oc1ccccc1C(=O)O` [Acetylsalicylic Acid], the cell number (HCC1569 [1]) was 101, the cell number (TDF [2]) was 99 and the H1.0 immunofluorescence intensity (TDF [3]) was 96.1 (inactive). For the same compound, the H1.0 immunofluorescence intensity (HCC1569 [4]) was 102 (inactive).
